Measurements published in PubChem BioAssay (NCATS).
Results filed as inconclusive are left out. Activity calls are given as the source filed them. Calls come from the whole dose curve; as a rule, active = well fitted inhibition curve with a large enough effect; inconclusive = small, poorly fitted or top-dose-only effect; inactive = flat fitted curve, though single readings scatter.

Legend:
[1] = qHTS profiling for inhibitors of Plasmodium falciparum proliferation (AID 504749);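 note: 0% = DMSO vehicle and full inhibition = artemisinin control; nearly all actives have a fitted effect of over 60% in size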; conditions: P. falciparum in erythrocytes, SYBR Green DNA, 72 h, at 28.7 µM (top of the series)
How it was run: (§1)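 P. falciparum-infected erythrocytes (0.3% parasitemia, 2.5% hematocrit) incubated with compound 72 h at 37 C, 5% CO2. Parasite DNA detected by SYBR Green after lysis, overnight at room temperature; normalised to 0.29 uM artemisinin and DMSO.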

3D7 = assay: as above; conditions: P. falciparum in erythrocytes, SYBR Green DNA, 72 h; series mostly up to 28.7 µM
How it was run: as §1

7G8 = assay: as above; conditions: P. falciparum in erythrocytes, SYBR Green DNA, 72 h; series mostly up to 28.7 µM
How it was run: as §1

AA1029 = assay: as above; conditions: P. falciparum in erythrocytes, SYBR Green DNA, 72 h; series mostly up to 28.7 µM
How it was run: as §1

AS120 = assay: as above; conditions: P. falciparum in erythrocytes, SYBR Green DNA, 72 h; series mostly up to 28.7 µM
How it was run: as §1

ATS189 = assay: as above; conditions: P. falciparum in erythrocytes, SYBR Green DNA, 72 h; series mostly up to 28.7 µM
How it was run: as §1

ATS95 = assay: as above; conditions: P. falciparum in erythrocytes, SYBR Green DNA, 72 h; series mostly up to 28.7 µM
How it was run: as §1

C2A = assay: as above; conditions: P. falciparum in erythrocytes, SYBR Green DNA, 72 h; series mostly up to 28.7 µM
How it was run: as §1

CP185 = assay: as above; conditions: P. falciparum in erythrocytes, SYBR Green DNA, 72 h; series mostly up to 28.7 µM
How it was run: as §1

CP191 = assay: as above; conditions: P. falciparum in erythrocytes, SYBR Green DNA, 72 h; series mostly up to 28.7 µM
How it was run: as §1

CP192 = assay: as above; conditions: P. falciparum in erythrocytes, SYBR Green DNA, 72 h; series mostly up to 28.7 µM
How it was run: as §1

CC(C)[C@H](N)C(=O)OCC(CO)OCn1cnc2c(=O)[nH]c(N)nc21 (stereo partly specified)
inactive: activity, negative = inhibition ([1]; parasite line A) 14.7% | activity, negative = inhibition ([1]; parasite line B) 6.07% | Potency (3D7) | Potency (7G8) | Potency (AA1029) | Potency (AS120) | Potency (ATS189) | Potency (ATS95) | Potency (C2A) | Potency (CP185) | Potency (CP191) | Potency (CP192)

CC(C)O
inactive: activity, negative = inhibition ([1]; parasite line A) 2.73% | activity, negative = inhibition ([1]; parasite line B) 13.2% | Potency (3D7) | Potency (7G8) | Potency (AA1029) | Potency (AS120) | Potency (ATS189) | Potency (ATS95) | Potency (C2A) | Potency (CP185) | Potency (CP191) | Potency (CP192)

NC(=S)NS(=O)(=O)c1ccc(N)cc1
inactive: activity, negative = inhibition ([1]; parasite line A) -3.33% | activity, negative = inhibition ([1]; parasite line B) -5.51% | Potency (3D7) | Potency (7G8) | Potency (AA1029) | Potency (AS120) | Potency (ATS189) | Potency (ATS95) | Potency (C2A) | Potency (CP185) | Potency (CP191) | Potency (CP192)

O=C(NCCNCC(O)COc1ccc(O)cc1)N1CCOCC1 (stereo unspecified)
inactive: activity, negative = inhibition ([1]; parasite line A) 8.13% | activity, negative = inhibition ([1]; parasite line B) 8.21% | Potency (3D7) | Potency (7G8) | Potency (AA1029) | Potency (AS120) | Potency (ATS189) | Potency (ATS95) | Potency (C2A) | Potency (CP185) | Potency (CP191) | Potency (CP192)

O=C(NNCS(=O)(=O)O)c1ccncc1
inactive: activity, negative = inhibition ([1]; parasite line A) 13.1% | activity, negative = inhibition ([1]; parasite line B) 6.08% | Potency (3D7) | Potency (7G8) | Potency (AA1029) | Potency (AS120) | Potency (ATS189) | Potency (ATS95) | Potency (C2A) | Potency (CP185) | Potency (CP191) | Potency (CP192)

CS(=O)(=O)OCC(O)C(O)COS(C)(=O)=O (stereo unspecified)
inactive: activity, negative = inhibition ([1]; parasite line A) -4.77% | activity, negative = inhibition ([1]; parasite line B) -5.43% | Potency (3D7) | Potency (7G8) | Potency (AA1029) | Potency (AS120) | Potency (ATS189) | Potency (ATS95) | Potency (C2A) | Potency (CP185) | Potency (CP191) | Potency (CP192)

O=C1c2ccccc2C(=O)c2c1ccc(O)c2O
inactive: activity, negative = inhibition ([1]; parasite line A) 4.44% | activity, negative = inhibition ([1]; parasite line B) -3.93% | Potency (3D7) | Potency (7G8) | Potency (AA1029) | Potency (AS120) | Potency (ATS189) | Potency (ATS95) | Potency (C2A) | Potency (CP185) | Potency (CP191) | Potency (CP192)

CC1=CC(=O)NS(=O)(=O)O1
inactive: activity, negative = inhibition ([1]; parasite line A) 0.853% | activity, negative = inhibition ([1]; parasite line B) 6.07% | Potency (3D7) | Potency (7G8) | Potency (AA1029) | Potency (AS120) | Potency (ATS189) | Potency (ATS95) | Potency (C2A) | Potency (CP185) | Potency (CP191) | Potency (CP192)

C=CCOc1ccc(CC(=O)O)cc1Cl
inactive: activity, negative = inhibition ([1]; parasite line A) 8.56% | activity, negative = inhibition ([1]; parasite line B) 1.68% | Potency (3D7) | Potency (7G8) | Potency (AA1029) | Potency (AS120) | Potency (ATS189) | Potency (ATS95) | Potency (C2A) | Potency (CP185) | Potency (CP191) | Potency (CP192)

CCCCO
inactive: activity, negative = inhibition ([1]; parasite line A) 5.51% | activity, negative = inhibition ([1]; parasite line B) 16.3% | Potency (3D7) | Potency (7G8) | Potency (AA1029) | Potency (AS120) | Potency (ATS189) | Potency (ATS95) | Potency (C2A) | Potency (CP185) | Potency (CP191) | Potency (CP192)

NC(=O)C1c2ccccc2CCc2ccccc21
inactive: activity, negative = inhibition ([1]; parasite line A) -4.87% | activity, negative = inhibition ([1]; parasite line B) 8.64% | Potency (3D7) | Potency (7G8) | Potency (AA1029) | Potency (AS120) | Potency (ATS189) | Potency (ATS95) | Potency (C2A) | Potency (CP185) | Potency (CP191) | Potency (CP192)

S=C=Nc1ccc(N=C=S)cc1
inactive: activity, negative = inhibition ([1]; parasite line A) 10.9% | activity, negative = inhibition ([1]; parasite line B) 0.756% | Potency (3D7) | Potency (7G8) | Potency (AA1029) | Potency (AS120) | Potency (ATS189) | Potency (ATS95) | Potency (C2A) | Potency (CP185) | Potency (CP191) | Potency (CP192)

O=C(O)Cc1nn(Cc2ccc(Br)cc2F)c(=O)c2ccccc12
inactive: activity, negative = inhibition ([1]; parasite line A) 0.835% | activity, negative = inhibition ([1]; parasite line B) -5.83% | Potency (3D7) | Potency (7G8) | Potency (AA1029) | Potency (AS120) | Potency (ATS189) | Potency (ATS95) | Potency (C2A) | Potency (CP185) | Potency (CP191) | Potency (CP192)

CN[C@@H]1[C@H](O[C@H]2[C@H](O[C@H]3[C@H](O)[C@@H](O)[C@H](N=C(N)N)[C@@H](O)[C@@H]3N=C(N)N)O[C@@H](C)[C@]2(O)C=O)O[C@@H](CO)[C@H](O)[C@H]1O
inactive: activity, negative = inhibition ([1]; parasite line A) 5.41% | activity, negative = inhibition ([1]; parasite line B) 15.5% | Potency (3D7) | Potency (7G8) | Potency (AA1029) | Potency (AS120) | Potency (ATS189) | Potency (ATS95) | Potency (C2A) | Potency (CP185) | Potency (CP191) | Potency (CP192)

CCCCCCCCCCCC(=O)N(CCO)CCO
inactive: activity, negative = inhibition ([1]; parasite line A) -3.5% | activity, negative = inhibition ([1]; parasite line B) 9.6% | Potency (3D7) | Potency (7G8) | Potency (AA1029) | Potency (AS120) | Potency (ATS189) | Potency (ATS95) | Potency (C2A) | Potency (CP185) | Potency (CP191) | Potency (CP192)

O=C1N=C2SCCN2C(=O)C1Cc1ccc(Cl)cc1 (stereo unspecified)
inactive: activity, negative = inhibition ([1]; parasite line A) 18.3% | activity, negative = inhibition ([1]; parasite line B) 17.2% | Potency (3D7) | Potency (7G8) | Potency (AA1029) | Potency (AS120) | Potency (ATS189) | Potency (ATS95) | Potency (C2A) | Potency (CP185) | Potency (CP191) | Potency (CP192)

[O]=[Bi][O][Bi]=[O]
inactive: activity, negative = inhibition ([1]; parasite line A) 0.672% | activity, negative = inhibition ([1]; parasite line B) 4.28% | Potency (3D7) | Potency (7G8) | Potency (AA1029) | Potency (AS120) | Potency (ATS189) | Potency (ATS95) | Potency (C2A) | Potency (CP185) | Potency (CP191) | Potency (CP192)

C[C@H](N)C(=O)N[C@@H](C)P(=O)(O)O
inactive: activity, negative = inhibition ([1]; parasite line A) 12.4% | activity, negative = inhibition ([1]; parasite line B) 10.4% | Potency (3D7) | Potency (7G8) | Potency (AA1029) | Potency (AS120) | Potency (ATS189) | Potency (ATS95) | Potency (C2A) | Potency (CP185) | Potency (CP191) | Potency (CP192)
